Experimental data as given in PubChem BioAssay.
Activity calls are given as the source filed them.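 The calls were made as follows, unless noted: active = inhibition of the reporter signal at or above 50%; inactive = inhibition below 50%.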

How the values were obtained:
[1] = inhibitors of TNFa-induced NFkB p65 translocation, primary screen, imaging, HUVEC, MLSMR starter and 10KST1 sets (AID 438;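 active = inhibition above 20% together with a positive visual image hit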;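 also: compound added about 3h40 before a 20 min TNFalpha stimulation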;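 as to inhibition: signal is the nuclear over cytoplasmic p65 intensity ratio per well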); conditions: HUVEC TNFa-induced p65 nuclear translocation; cell count: measured here: nuclei count (cytotoxicity indicator), at 2.08 µM unless noted; inhibition: at 2 µM, stronger effect = higher value unless noted
[2] = inhibitors of mutant huntingtin aggregation, primary screen, imaging, exon1htt(103Q)mCFP cells, high-content imaging (AID 483;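 active = visual image review flags a hit and inhibition of aggregation exceeds 20%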;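 also: compound exposure lasted 3 days before fixation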;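 as to nuclei count: percent of the per-plate median nuclei count of sample wells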); conditions: exon1htt(103Q)mCFP cell line, aggregate imaging, at 2 µM; inhibition of aggregation: stronger effect = higher value; nuclei count: measured here: cell count, toxicity
[3] = inhibitors of E-selectin induction by TNFa, primary screen, imaging, HUVEC, immunofluorescence, MLSMR starter and 10KST1 sets (AID 487;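 active = visually confirmed hit in the image check and inhibition above 20%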;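 as to inhibition: signal is fraction of cell area covered by stained E-selectin grains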;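 as to nuclei count: 100% = median nuclei count of all wells on the same plate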); conditions: HUVEC TNFalpha-induced E-selectin immunofluorescence imaging, at 2 µM; inhibition: stronger effect = higher value; nuclei count: measured here: cell number, toxicity
[4] = target: Voltage-gated potassium channel subunit beta-2 (Rattus norvegicus) (UniProt P62483); assay: KvBeta enzyme negative modulators, primary screen, biochemical, NADPH fluorescence (AID 622;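 active = fluorescence slope higher than the sample average by over 3 SD, cut at about -0.22 in these data, passing the limit was not always enough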;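 also: slope of raw intensity against log time taken from 70 to 1610 s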); conditions: recombinant KvBeta, 4-cyanobenzaldehyde reduction, at 10 µM, stronger effect = higher value
Voltage-gated potassium channel subunit beta-2 (Rattus norvegicus), sequence (P62483 whole entry, looked up): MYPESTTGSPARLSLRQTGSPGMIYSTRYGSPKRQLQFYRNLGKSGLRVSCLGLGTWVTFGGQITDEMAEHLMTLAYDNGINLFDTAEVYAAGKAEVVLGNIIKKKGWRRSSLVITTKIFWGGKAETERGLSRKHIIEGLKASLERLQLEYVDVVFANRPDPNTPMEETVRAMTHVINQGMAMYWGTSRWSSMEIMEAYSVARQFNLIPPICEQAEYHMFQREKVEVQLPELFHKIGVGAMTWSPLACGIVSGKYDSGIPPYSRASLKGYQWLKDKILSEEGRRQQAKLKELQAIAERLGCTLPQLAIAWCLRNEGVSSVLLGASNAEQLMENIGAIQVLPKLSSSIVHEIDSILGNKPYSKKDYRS

[5] = target: Voltage-gated potassium channel subunit beta-2 (Rattus norvegicus) (UniProt P62483); assay: KvBeta positive modulators, primary screen, biochemical, NADPH fluorescence (AID 623;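 active = NADPH fluorescence slope more negative than the mean of all samples by about 3 SD, 99.7% confidence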;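 also: fluorescence intensity change per second fitted from 20 to 320 s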); conditions: Recombinant KvBeta, NADPH fluorescence decrease slope, 10 min; at 10 µM; stronger effect = lower value
[6] = target: Alpha-2C adrenergic receptor (Homo sapiens) (UniProt P18825); assay: modulators of alpha2C/GIRK thallium flux, primary screen, cell-based, HEK293 alpha2C/GIRK1/2 (AID 624;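 active = fluorescence slope after compound addition differing from the mean of all screened samples at 99.7% confidence, in either direction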;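 also: slope of fluorescence ratio to pre-addition baseline per second over 15 to 24 s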); conditions: thallium flux BTC fluorescence, at 10 µM, actives lie on both sides
Alpha-2C adrenergic receptor (Homo sapiens), sequence (P18825 whole entry, looked up): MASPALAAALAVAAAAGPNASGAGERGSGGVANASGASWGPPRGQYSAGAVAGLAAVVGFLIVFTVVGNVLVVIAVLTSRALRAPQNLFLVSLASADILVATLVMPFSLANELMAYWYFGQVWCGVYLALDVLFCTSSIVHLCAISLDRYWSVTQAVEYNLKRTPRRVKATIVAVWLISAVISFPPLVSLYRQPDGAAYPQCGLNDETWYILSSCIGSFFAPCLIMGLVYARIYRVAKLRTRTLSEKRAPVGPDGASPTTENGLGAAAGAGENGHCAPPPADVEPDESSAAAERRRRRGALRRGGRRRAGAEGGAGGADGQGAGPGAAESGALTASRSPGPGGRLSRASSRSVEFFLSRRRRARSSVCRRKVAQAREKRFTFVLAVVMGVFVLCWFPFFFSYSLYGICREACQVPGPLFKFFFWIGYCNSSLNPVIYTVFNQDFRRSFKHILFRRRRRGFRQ

[7] = inhibitors of Sendai virus-induced IRF3 signaling, primary screen, TLR/RLR signaling modifier project, cell-based, Sendai virus stimulus, luciferase, 10K MLSCN set (AID 602276;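 active = inhibition at or above 50% at 10 µM; inactive = inhibition below 50%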;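 also: firefly luciferase from ISG56 promoter only with Renilla not read in this screen; 0% = Sendai virus plus DMSO and 100% = medium plus DMSO without virus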); conditions: HEK293 RL24 IRF3 luciferase reporter, at 10 µM, stronger effect = higher value
[8] = inhibitors of poly I:C-induced TLR3 signaling, primary screen, cell-based, poly I:C stimulus, luciferase, 10K MLSCN set (AID 602277); conditions: HEK293-TLR3 RL24 IRF3 luciferase reporter, at 10 µM, stronger effect = higher value

SMILES | cell count [1] | inhibition [1] | inhibition of aggregation [2] | nuclei count [2] | inhibition [3] | nuclei count [3] | fluorescence slope [4] | NADPH fluorescence slope [5] | slope [6] | inhibition [7] | inhibition [8]
O=c1[nH]c(=O)n(-c2ccc(F)cc2)c(O)c1C=Nc1ccccc1N1CCCC1 | 459 | -0.3% (inactive) | -4.4% (inactive) | 112% | -109% (inactive) | 118% | -0.0108 (inactive) | 1.9e-06 (inactive) | 0.00376 (inactive) | 3.89% (inactive) | 14.6% (inactive)
COc1ccc(C(=O)C(C)(C)NO)cc1 | 653 | -4.6% (inactive) | 12.4% (inactive) | 94.3% | -81.1% (inactive) | 119% | -0.62 (inactive) | 1.3e-05 (inactive) | 0.00701 (inactive) | 12.6% (inactive) | 26.7% (inactive)
Cc1cccc(-n2c(O)c(C=NCCCN3CCOCC3)c(=O)[nH]c2=O)c1C | 710 | -3.5% (inactive) | 9.8% (inactive) | 96.5% | 26.7% (inactive) | 102% | -0.391 (inactive) | 2.3e-05 (inactive) | 0.00546 (inactive) | 0.794% (inactive) | 3.78% (inactive)
CC(C)OCCCNC(=O)c1c(N)n(Cc2cccs2)c2nc3ccccc3nc12 | 434 | -9.3% (inactive) | 17.9% (inactive) | 90.9% | 4.6% (inactive) | 134% | -0.212 (inactive) | 1.8e-05 (inactive) | 0.00386 (inactive) | 14.8% (inactive) | 37.4% (inactive)
CCCCNC(=O)c1c(N)n(CCCOC)c2nc3ccccc3nc12 | 447 | 14.6% (inactive) | 16.7% (inactive) | 95% | 0.8% (inactive) | 111% | -0.245 (inactive) | -2.4e-06 (inactive) | 0.00654 (inactive) | -5.16% (inactive) | -28.3% (inactive)
CC(=NCc1ccc2c(c1)OCO2)c1c(O)n(C)c(=O)n(C)c1=O | 629 | -10.8% (inactive) | 0.7% (inactive) | 94.1% | 5.3% (inactive) | 97.5% | -0.409 (inactive) | 1.3e-05 (inactive) | 0.00333 (inactive) | 20.7% (inactive) | 25.9% (inactive)
COc1ccc(CCn2c(O)c(C=NCCCN(C)C)c(=O)[nH]c2=O)cc1OC | 338 | -1.6% (inactive) | 12.1% (inactive) | 110% | -38.1% (inactive) | 108% | -0.446 (inactive) | -2.8e-05 (inactive) | 0.00426 (inactive) | 11.5% (inactive) | 8.09% (inactive)
c1ccc(C2CC3CC(c4ccco4)N2O3)cc1 (centres undefined) | 301 | -1.4% (inactive) | 0% (inactive) | 108% | -68.5% (inactive) | 118% | -0.514 (inactive) | -2.8e-05 (inactive) | 0.00573 (inactive) | 9.13% (inactive) | 16.9% (inactive)
c1ccc(C2NCc3ccccc3-n3cccc32)cc1 (centres undefined) | 704 | -11% (inactive) | 22.5% (inactive) | 66.6% | -10.1% (inactive) | 93.5% | -0.554 (inactive) | -4e-05 (inactive) | 0.00504 (inactive) | 6.74% (inactive) | 15.8% (inactive)
CCCCCCOc1ccc(CN2CCN(C)CC2)cc1 | 302 | -5% (inactive) | 2.1% (inactive) | 107% | -127% (inactive) | 128% | -0.46 (inactive) | -0.000138 (inactive) | 0.00769 (inactive) | 25.8% (inactive) | 8.4% (inactive)
O=P(OCC(F)(F)C(F)F)(N1CCCCC1)N1CCCCC1 | 336 | -10.1% (inactive) | -9.4% (inactive) | 121% | -152% (inactive) | 134% | -0.5 (inactive) | 2.3e-05 (inactive) | 0.00426 (inactive) | 7.79% (inactive) | 9.95% (inactive)
COc1ccc(C2SCC(=O)Nc3c2c(=O)[nH]n3C2CCCCCC2)cc1OC (centres undefined) | 316 | 21% (inactive) | -0.4% (inactive) | 97.9% | -11.5% (inactive) | 109% | -0.614 (inactive) | -4.2e-05 (inactive) | 0.00412 (inactive) | 13.9% (inactive) | 23.3% (inactive)
O=C(Cn1ncc2c3ccccc3n(Cc3ccc(F)cc3)c2c1=O)N1CCC2(CC1)OCCO2 | 454 | 2.9% (inactive) | -17.5% (inactive) | 74.9% | -167% (inactive) | 130% | -0.295 (inactive) | -5.2e-05 (inactive) | 0.00589 (inactive) | 7.71% (inactive) | 2.33% (inactive)
C=CCn1c(O)c(C(C)=NCCCO)c(=O)[nH]c1=O | 631 | 5.7% (inactive) | -3.2% (inactive) | 108% | -110% (inactive) | 156% | -0.467 (inactive) | -4.7e-05 (inactive) | 0.00383 (inactive) | -1.46% (inactive) | 16.8% (inactive)
CN(C)c1cc(N)c2c(n1)CCC2 (tested in a mixture with another compound) | 443 | -0.3% (inactive) | -9% (inactive) | 98.2% | -17.4% (inactive) | 124% | -0.376 (inactive) | -5.8e-05 (inactive) | 0.00598 (inactive) | 11.4% (inactive) | 17.8% (inactive)
N#Cc1ccccc1Cn1cc(C(=O)C2CC2)c2ccccc21 | 390 | -2.2% (inactive) | -0.9% (inactive) | 101% | -50.9% (inactive) | 107% | -0.447 (inactive) | -7.2e-05 (inactive) | 0.00467 (inactive) | 2.45% (inactive) | 19.3% (inactive)
CCN1c2nc3c(C)cccn3c(=O)c2CC2(C(=O)N(C)C(=O)N(C)C2=O)C1C (centres undefined) | 413 | 8.9% (inactive) | 8.3% (inactive) | 100% | 19.8% (inactive) | 111% | -0.477 (inactive) | -5.3e-05 (inactive) | 0.00711 (inactive) | 16.5% (inactive) | 17.7% (inactive)
Cc1nn(Cc2ccccc2Cl)c(Cl)c1C(=O)OCC(=O)NCc1ccco1 | 459 | -14% (inactive) | 3.2% (inactive) | 105% | -20.7% (inactive) | 112% | -0.605 (inactive) | -1.7e-05 (inactive) | 0.00264 (inactive) | 5.25% (inactive) | -0.539% (inactive)
CP(C)(=O)CCC(=O)O | 347 | -7.5% (inactive) | -5.3% (inactive) | 99.6% | -100% (inactive) | 118% | -0.434 (inactive) | -0.000166 (inactive) | 0.00678 (inactive) | 2.85% (inactive) | 10.1% (inactive)
CCOc1c(P(=S)(N(C)C)N(C)C)c(C)nn1-c1ccccc1 | 305 | -5.2% (inactive) | 4.6% (inactive) | 108% | -3.3% (inactive) | 112% | -0.345 (inactive) | 8e-06 (inactive) | 0.0033 (inactive) | 13.8% (inactive) | 16.7% (inactive)
CCN(CC)CCN=Cc1c(O)n(CCC2=CCCCC2)c(=O)[nH]c1=O | 677 | -6% (inactive) | -1.5% (inactive) | 94.9% | 5.2% (inactive) | 104% | -0.618 (inactive) | -1.2e-05 (inactive) | 0.00557 (inactive) | -53.3% (inactive) | -117% (inactive)
COc1ccc(CN2CCN(c3ccccc3F)CC2)c(OC)c1 | 420 | 7.1% (inactive) | -8.1% (inactive) | 109% | -39% (inactive) | 125% | -0.38 (inactive) | 4.4e-05 (inactive) | 0.00736 (inactive) | 4.18% (inactive) | 24.2% (inactive)
CCCCn1c(C)c(C(=O)OCC)c2c(CN3CCOCC3)c(O)ccc21 | 702 | 0.6% (inactive) | -0.7% (inactive) | 82.8% | -44.3% (inactive) | 100% | -0.373 (inactive) | -2.7e-05 (inactive) | 0.00475 (inactive) | 11.9% (inactive) | 19.2% (inactive)
CCOC(=O)C1SC2(C(F)F)CC1(O)c1c(c(OC)c3occc3c1OC)O2 (centres undefined) | 665 | -5.1% (inactive) | 13% (inactive) | 98.5% | 52.9% (inactive) | 105% | -0.326 (inactive) | -5.6e-05 (inactive) | 0.00497 (inactive) | 4.1% (inactive) | 14.4% (inactive)
Cc1nn(-c2ccccc2)c2c1CC1(C(=O)N(C)C(=O)N(C)C1=O)C1CCCCN21 (centres undefined) | 438 | -14.2% (inactive) | 26.9% (inactive) | 65.3% | -8.8% (inactive) | 101% | -0.509 (inactive) | -2.5e-05 (inactive) | 0.00545 (inactive) | -9.7% (inactive) | 28.2% (inactive)
COc1ccc(CC2C(=O)NC(=O)NC2=O)c(OC)c1 | 757 | 1.7% (inactive) | -24.3% (inactive) | 105% | -3.4% (inactive) | 105% | -0.406 (inactive) | 5.3e-05 (inactive) | 0.00731 (inactive) | -6.04% (inactive) | -0.414% (inactive)
CN1C(=O)C(Cc2cccc3ccccc23)C(=O)N(C)C1=O | 393 | 6.3% (inactive) | -7.2% (inactive) | 108% | -57.4% (inactive) | 125% | -0.47 (inactive) | -4.8e-05 (inactive) | 0.00658 (inactive) | 2.57% (inactive) | 32.2% (inactive)
CCn1nc(-c2ccccc2)nc2c(=O)n(C)c(=O)nc1-2 | 367 | -31.1% (inactive) | -8.2% (inactive) | 86% | -133% (inactive) | 109% | -0.457 (inactive) | 1.4e-06 (inactive) | -0.00207 (active) | -39.4% (inactive) | 94.3% (active)
O=C(NC1(C(F)(F)F)Oc2ccc(Cl)cc2O1)N1CCC2(CC1)OCCO2 (centres undefined) | 676 | -22.3% (inactive) | -18.5% (inactive) | 114% | -97.5% (inactive) | 108% | -0.513 (inactive) | -9.9e-05 (inactive) | 0.00493 (inactive) | 8.96% (inactive) | 38.5% (inactive)
